{"source": "PubChem BioAssay (NCI)", "note": "This is part of a sample that, as a whole, favours compounds with a hit. Of some 83,000 tested, about 20% had one in any assay.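 Assay: single dose, 48 h. Readout: percent growth (0 = no net growth; negative = cell death). Active: <10.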 Unmarked numbers belong to inactive results. Calls of active or inactive are those of the source."}
{"test_system": "HCT-15 colon", "assay": "NCI-60 one-dose screen, 48 h (100 = growth as untreated, 0 = no growth, -100 = all killed)", "conditions": "10 µM unless noted"}
{"smiles": "O=NN1CCCc2cccc(O)c21", "growth": "27.2%"}
{"smiles": "Fc1ccc2c(c1)c(-c1nc(-c3c[nH]c4ncccc34)cs1)cn2CCN1CCOCC1", "growth": "27.2%"}
{"smiles": "CC(=O)Nc1nc2c(s1)CC[C@@]1(C)C2=CC[C@H]2[C@@H]3CC[C@H](O)[C@@]3(C)CC[C@@H]21", "growth": "29.5%"}
{"smiles": "CN(C)CC(C(=O)Cc1ccccc1)c1ccccc1", "note": "(configuration not stated)", "growth": "37.2%"}
{"smiles": "CCOC(=O)[C@@H](C)C[C@H](Cc1ccccc1)NC(=O)c1csc([C@@H](C[C@H](C(C)C)N(C)C(=O)[C@H](CCC(C)C)NC(=O)[C@H]2CCCCN2C)OC(C)=O)n1", "growth": "15.2%"}
{"smiles": "CCCCCCCCCCCCCCCCCC1OC[C@H](COC(=O)O[C@@H](C(=O)O[C@H]2C[C@@]3(O)[C@@H](OC(=O)c4ccccc4)[C@@H]4[C@]5(OC(C)=O)CO[C@@H]5C[C@H](O)[C@@]4(C)C(=O)[C@H](OC(C)=O)C(=C2C)C3(C)C)[C@@H](NC(=O)c2ccccc2)c2ccccc2)O1", "note": "(some centres not stated)", "growth": "96.8%"}
{"smiles": "c1cnc2[nH]cc(-c3csc(-c4cn(CCCCN5CCCCC5)c5ccccc45)n3)c2c1", "growth": "51%"}
{"smiles": "C=C1C[C@](OC)([C@H](O)C(=O)N[C@@H](OC)[C@@H]2C[C@@H](O)C(C)(C)[C@@H](C[C@@H](COC)OC)O2)O[C@H](C)[C@@H]1C", "growth": "-51.3% (active)"}
{"smiles": "O=C(Nc1ccc(O)cc1)C(Cl)(Cl)Cl", "growth": "98.7%"}
{"smiles": "Cc1c(NS(=O)(=O)c2ccccc2)ccc([N+](=O)[O-])c1Cl", "growth": "64.9%"}
{"smiles": "CCCCN1CCCC[C@@H]1C(=O)N[C@H](C(=O)N(C)[C@H](C[C@@H](OC(C)=O)c1nc(C(=O)NC2CCC(C(=O)OC)CC2)cs1)C(C)C)C(C)C", "note": "(some centres not stated)", "growth": "30.9%"}
{"smiles": "Cn1cc(-c2csc(-c3cn(CCCCN4CCCCC4)c4ccc(F)cc34)n2)c2cccnc21", "growth": "76%"}
{"smiles": "CC1=C(CN)C2=C(C)C3(CC3)[C@@](C)(O)C(=O)C2=C1", "growth": "96.4%"}
{"smiles": "CC(=O)O[C@H]1C(=O)[C@@]2(C)[C@H]([C@H](OC(=O)c3ccccc3)[C@]3(O)C[C@H](OC(=O)[C@H](OC(=O)OC[C@H]4COC(C)(C)O4)[C@@H](NC(=O)c4ccccc4)c4ccccc4)C(C)=C1C3(C)C)[C@]1(OC(C)=O)CO[C@@H]1C[C@@H]2O", "growth": "5.28% (active)"}
{"smiles": "Cn1cc(-c2csc(-c3cn(CCN4CCOCC4)c4ccc(F)cc34)n2)c2cccnc21", "growth": "19.6%"}
{"smiles": "Brc1ccc2c(c1)c(-c1nc(-c3c[nH]c4ncccc34)cs1)cn2CCN1CCOCC1", "growth": "35.5%"}
{"smiles": "COC(=O)[C@@H](C)C[C@H](Cc1ccccc1)NC(=O)c1csc([C@@H](C[C@H](C(C)C)N(C)C(=O)[C@@H](NC(=O)[C@H]2CCCCN2C)C2CCCCC2)OC(C)=O)n1", "growth": "10.8%"}
{"smiles": "CC(=O)OC1CCC2(C)C(CCC3C2CC(=O)C2(C)C3CC(Sc3ccc(N(CCCl)CCCl)cc3)C2C(C)=O)C1", "note": "(configuration not stated)", "growth": "50.5%"}
{"smiles": "COc1ccc(S(=O)(=O)N(Cc2ccc3c(c2)C=CC(C)(C)O3)c2ccccc2)cc1OC", "growth": "74.9%"}
{"smiles": "CC[C@H](C)[C@H](NC(=O)[C@H]1CCCCN1C)C(=O)N(C)[C@H](CC(=O)c1nc(C(=O)N[C@@H](Cc2ccccc2)C[C@H](C)C(=O)O)cs1)C(C)C", "growth": "99.2%"}
{"smiles": "COC(=O)[C@@H](C)C[C@H](Cc1ccccc1)NC(=O)c1csc([C@@H](C[C@H](C(C)C)N(C)C(=O)[C@@H](NC(=O)C23CC(NC(C)=O)(C2)C3)C2CC2)OC(C)=O)n1", "growth": "92%"}
{"smiles": "O=C1CC2(CC3(Cl)C(Cl)=C(Cl)C2(Cl)C3(Cl)Cl)C(=O)O1", "note": "(configuration not stated)", "growth": "113%"}
{"smiles": "C[n+]1c(/C=C/c2ccc(N(CCCl)CCCl)cc2)sc2ccccc21", "growth": "82.2%"}
{"smiles": "CC[C@H](C)[C@H](NC(=O)NC(C)(C)C)C(=O)N(C)[C@H](C[C@@H](OC(C)=O)c1nc(C(=O)N[C@@H](Cc2ccccc2)C[C@H](C)C(=O)OC)cs1)C(C)C", "growth": "9.49% (active)"}
{"smiles": "CCCCCCCC[N+](C)(CCCCCCCC)CCCCCCCC", "growth": "-75% (active)"}
{"smiles": "CC(=O)O[C@H]1C(=O)[C@@]2(C)[C@H]([C@H](OC(=O)c3ccccc3)[C@]3(O)C[C@H](OC(=O)[C@H](OC(=O)OC[C@@H]4COC(C)(C)O4)[C@@H](NC(=O)c4ccccc4)c4ccccc4)C(C)=C1C3(C)C)[C@]1(OC(C)=O)CO[C@@H]1C[C@@H]2O", "growth": "3.91% (active)"}
{"smiles": "CC(=O)O[C@H]1C(=O)[C@@]2(C)[C@H]([C@H](OC(=O)c3ccccc3)[C@]3(O)C[C@H](OC(=O)[C@H](OC(=O)OCC4COC(C)(C)O4)[C@@H](NC(=O)c4ccccc4)c4ccccc4)C(C)=C1C3(C)C)[C@]1(OC(C)=O)CO[C@@H]1C[C@@H]2O", "note": "(some centres not stated)", "growth": "29.2%"}
{"smiles": "CC[C@H](C)[C@H](NC(=O)C12CC(NC(C)=O)(C1)C2)C(=O)N(C)[C@H](C[C@@H](OC(C)=O)c1nc(C(=O)N[C@@H](Cc2ccccc2)C[C@H](C)C(=O)OC)cs1)C(C)C", "growth": "29.3%"}
{"smiles": "CCn1cnc2c(Nc3cccc(Cl)c3)nc(N[C@@H]3CCCC[C@@H]3N)nc21", "growth": "6.27% (active)"}
{"smiles": "O=C(O)C1C(C(=O)O)C2(Cl)C(Cl)=C(Cl)C1(Cl)C2(Cl)Cl.[Hg]", "note": "(configuration not stated)", "growth": "87%"}
{"smiles": "CC[C@H](C)[C@H](NC(=O)[C@H]1CCCCN1C)C(=O)N(C)[C@H](C[C@@H](OC(C)=O)c1nc(C(=O)N[C@@H](Cc2ccccc2)C[C@H](C)C(=O)OC)cs1)C(C)C", "growth": "5.1% (active)"}
{"smiles": "CN1C(=O)C(=Cc2cn(CCCCCCn3c4ccccc4c(=O)c4ccccc43)c3ccccc23)C(=O)N(C)C1=O", "growth": "92.1%"}
{"smiles": "CC(C)(C)C(=O)OCOP(=O)(OCOC(=O)C(C)(C)C)C1CCCN(O)C1=O", "note": "(configuration not stated)", "growth": "7.4% (active)"}
{"smiles": "COC(=O)[C@@H](C)C[C@H](Cc1ccc2ccccc2c1)NC(=O)c1csc([C@@H](C[C@H](C(C)C)N(C)C(=O)[C@@H](NC(=O)[C@H]2CCCCN2C)C(C)C)OC(C)=O)n1", "growth": "70.3%"}
{"smiles": "C=C1C(=O)O[C@H]2[C@H]1CC/C(COC(=O)C(=O)c1cn(Cc3ccccc3)c3ccccc13)=C\\CC[C@@]1(C)O[C@@H]21", "growth": "-45.6% (active)"}
{"smiles": "CN(CCCCN(C)CCOS(C)(=O)=O)CCOS(C)(=O)=O", "growth": "89.4%"}
{"smiles": "NC(=O)CNc1ccc([As]=[As]c2ccc(NCC(N)=O)cc2)cc1", "note": "(configuration not stated)", "growth": "44.1%"}
